Screening data (PubChem)
Hits are enriched below; roughly 6.5% of the tested compounds scored in any of these assays.
LASV entry inh: qHTS for Inhibitors of binding or entry into cells for Lassa Virus. 1.2% of 300,000 active. Potency, µM (titrated, usually from 37.9 µM), most hits filed as inhibitors. Lassa virus pseudotype entry inhibition, cell reporter; calls by dose curve; tested in HEK293 cells; also: nearly all actives have a fitted effect of over 50% in size
MARV entry inh: qHTS for inhibitors of binding or entry into cells for Marburg Virus | Marburg virus pseudotyped entry inhibition, cell reporter | Potency, µM (series often up to 37.8 µM), usual class: inhibitors | 1.8% of 300,000 active | AID 540276, 2011; calls by dose curve; tested in HEK293 cells
Vaccinia mCherry: qHTS for Stage-Specific Inhibitors of Vaccinia Orthopoxvirus: mCherry Reporter Primary qHTS; Potency, µM (doses to about 36.5 µM), actives largely listed as inhibitors; 0.63% of 310,000 active; Vaccinia virus mCherry reporter infection, fluorescence; AID 720579, 2013; calls by dose curve; tested in A549 cells; also: nearly all actives have a fitted effect of over 35% in size
VACV Venus inh: qHTS for Stage-Specific Inhibitors of Vaccinia Orthopoxvirus: Venus Reporter Primary qHTS; Vaccinia virus Venus reporter expression, fluorescence; Potency, µM (top dose mostly 36.5 µM), usual class: inhibitors; 0.46% of 330,000 active; AID 720580, 2013; calls by dose curve; tested in A549 cells; also: nearly all actives have a fitted effect of over 30% in size
FMDV inh: High Throughput Screening for Foot and Mouth Disease Virus Antivirals. FMDV antiviral cell-based qHTS. Potency, µM (top dose mostly 57.9 µM), most hits filed as inhibitors. 1.2% of 410,000 active. AID 1159524, 2015; calls by dose curve; tested in HEK293T cells; also: read-out not given here; nearly all actives have a fitted effect of over 45% in size
HCMV inh: qHTS Assay for inhibitors of the human cytomegalovirus (HCMV). 4.5% of 410,000 active. HFF cells, HCMV-luciferase reporter, 72 h; hits give low values. AID 1259415, 2018. activity change, negative = inhibition, % at 57.5 µM; in the data active = activity change below about -60%; inconclusive = no clear call, values can overlap the other calls; inactive = above about -39%
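Inhibition of viral replication was scored as loss of reporter luminescence in HFFs infected with HCMV-luciferase (MOI 1 PFU/cell) for 72 h; compounds tested at 2 doses, normalized to buffer and Salinomycin controls.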
A number is an active result; [ ] = remark or other dose.

How did Cc1ccccc1OCC(=O)Nc1nnc(COc2ccccc2)s1 do in these assays?
LASV entry inh: inactive; MARV entry inh: inactive; Vaccinia mCherry: inactive; VACV Venus inh: inactive; FMDV inh: inactive; HCMV inh: -79

How did COc1ccc(NC(=O)c2ccc(Cl)c(S(=O)(=O)N3CC(C)OC(C)C3)c2)cn1 (stereo unspecified) do in these assays?
FMDV inh: inconclusive; HCMV inh: -89.7

Results for Nc1cc(N)cc(N)c1 ?
Vaccinia mCherry: inactive; VACV Venus inh: inactive

How did Cn1c(SCC2CCCO2)nnc1C1CCN(Cc2ccc(-c3cccc(Cl)c3)o2)CC1 (stereo unspecified) do in these assays?
Vaccinia mCherry: inactive; VACV Venus inh: inactive; FMDV inh: inactive

What do the screens show for `Oc1cc(O)cc(-c2cc3ccc(O)cc3o2)c1`?
Vaccinia mCherry: inactive; VACV Venus inh: inactive; FMDV inh: inactive; HCMV inh: inactive

How did CC(=O)Nc1ccc(-c2ccnc3c2CC(C(=O)NCc2ccccc2)O3)cc1 (stereo unspecified) do in these assays?
Vaccinia mCherry: inactive; VACV Venus inh: inconclusive; FMDV inh: inactive; HCMV inh: -64

Results for CCc1ccc(NC(=O)CSc2nc3ccccc3c(=O)n2CCCN2CCC(C)CC2)cc1 ?
LASV entry inh: inconclusive; MARV entry inh: inconclusive; Vaccinia mCherry: inconclusive; VACV Venus inh: inconclusive; FMDV inh: inconclusive; HCMV inh: -108

How did CCCCn1c(N)c(N(CCOC)C(=O)CSc2n[nH]c(-c3ccc(OC)cc3)n2)c(=O)[nH]c1=O do in these assays?
LASV entry inh: inactive; MARV entry inh: inconclusive; Vaccinia mCherry: inactive; VACV Venus inh: inactive; FMDV inh: inactive; HCMV inh: -76.1

How did Cn1c(=O)n(C)c2cc([N+](=O)[O-])c(N3CCN(C(=O)c4ccccc4Cl)CC3)cc21 do in these assays?
LASV entry inh: inconclusive; MARV entry inh: inconclusive; Vaccinia mCherry: inactive; VACV Venus inh: inactive; HCMV inh: -78

What do the screens show for `CC1CCCC=CC2CC(OC(=O)CN(C)C)CC2C(O)C=CC(=O)O1` (stereo unspecified)?
LASV entry inh: 1.4µM; MARV entry inh: inconclusive; Vaccinia mCherry: inconclusive; VACV Venus inh: inconclusive; FMDV inh: inactive; HCMV inh: -98

What do the screens show for `COc1ccc(-c2cn(-c3ccccc3)nc2CO)cc1`?
LASV entry inh: inactive; MARV entry inh: inconclusive; Vaccinia mCherry: inactive; VACV Venus inh: inactive; FMDV inh: inactive; HCMV inh: inactive

How did Cc1ccc(-c2nnc(SCC(=O)Nc3ccc(S(=O)(=O)N4CCCCCC4)cc3)o2)cc1 do in these assays?
LASV entry inh: inconclusive; MARV entry inh: inconclusive; Vaccinia mCherry: inactive; VACV Venus inh: inactive; FMDV inh: inactive; HCMV inh: inactive

What do the screens show for `Cc1nc(-c2ccc(C(=O)Nc3ccccc3F)cc2)cs1`?
LASV entry inh: inconclusive; MARV entry inh: inconclusive; Vaccinia mCherry: inactive; VACV Venus inh: inactive; FMDV inh: 8.9µM; HCMV inh: -70

What do the screens show for `Cc1cnc(CNc2nc(-c3ccccc3C(F)(F)F)nc3ccccc23)cn1`?
FMDV inh: inactive

Results for CCOC(=O)C1=CCN(S(=O)(=O)c2ccc(Br)cc2)C1c1cccc(F)c1 (stereo unspecified) ?
HCMV inh: inactive

What do the screens show for `O=S(=O)(NC1CCN(S(=O)(=O)c2c(F)cccc2F)CC1)c1ccc2c(c1)OCCO2`?
FMDV inh: inactive; HCMV inh: inactive

How did CCOC(=O)[C@@]1([C@@H](NC(=O)OC)c2cccc(F)c2)CCCC1=O do in these assays?
MARV entry inh: inactive

What do the screens show for `CCCCC(CC)CNC(=O)c1[nH]c(C)c(C(C)=O)c1C` (stereo unspecified)?
MARV entry inh: inactive; FMDV inh: inactive; HCMV inh: -65

Results for CCc1ccc(-c2cc(C(=O)N3N=C(C(F)F)CC3(O)C(F)F)c3ccccc3n2)cc1 (stereo unspecified) ?
LASV entry inh: inactive; MARV entry inh: inconclusive; FMDV inh: inactive; HCMV inh: -87

What do the screens show for `O=C(C1CCCCC1)N(CCN1CCN(c2ccccc2CO)CC1)c1ccccn1`?
Vaccinia mCherry: inactive; VACV Venus inh: inactive; FMDV inh: inactive

Results for C(=Nc1ccc(/C=C/c2ccnc3ccccc23)cc1)c1ccco1 ?
Vaccinia mCherry: inactive; VACV Venus inh: inactive

How did Cc1ccc([N+](=O)[O-])cc1NC(=O)Nc1cccc(F)c1 do in these assays?
Vaccinia mCherry: inactive; VACV Venus inh: inconclusive; FMDV inh: 28.2µM; HCMV inh: -96.8

How did CC(C)(C)NC(=O)C12CCC(C)(c3nc4ccccc4nc31)C2(C)C (stereo unspecified) do in these assays?
LASV entry inh: inactive; MARV entry inh: inconclusive; FMDV inh: inactive; HCMV inh: -94.1

Results for Cc1ccccc1CS(=O)(=O)c1ncc(Cl)c(C(=O)Nc2ccc(F)cc2)n1 ?
FMDV inh: inconclusive; HCMV inh: -98

How did COc1cc(Nc2nccc3[nH]c(-c4cccc(C(C)C)c4)nc23)cc(OC)c1OC do in these assays?
HCMV inh: inactive

How did CCOc1cc2c(cc1/C=C/c1noc(C)c1[N+](=O)[O-])OC(C)C2 (stereo unspecified) do in these assays?
LASV entry inh: inactive; MARV entry inh: inactive; Vaccinia mCherry: inactive; VACV Venus inh: inactive; FMDV inh: inactive; HCMV inh: -61

Results for COc1ccc2c(c1)CCc1cnc(-n3ncc(C(=O)N(C)CCc4ccccn4)c3C)nc1-2 ?
Vaccinia mCherry: inactive; VACV Venus inh: inactive; FMDV inh: inactive

What do the screens show for `c1ccc(Cc2cnc(N3CCN(Cc4ccc5c(c4)OCCO5)CC3)nc2)cc1`?
HCMV inh: inactive

What do the screens show for `O=c1[nH]c(=O)n([C@H]2C[C@@H](O)[C@@H](CO)O2)cc1F`?
Vaccinia mCherry: 3.5µM; VACV Venus inh: 14µM

Results for COCOCCn1cc(CN2CCS(=O)(=O)N(Cc3ccc(-c4ccc(Cl)c(Cl)c4)cc3)C(C)C2=O)nn1 (stereo unspecified) ?
LASV entry inh: inactive; Vaccinia mCherry: inconclusive; VACV Venus inh: 13µM; FMDV inh: inconclusive; HCMV inh: inconclusive

Results for Fc1ccccc1NC(=S)N1CCN(c2ccccn2)CC1 ?
LASV entry inh: inactive; MARV entry inh: inactive; Vaccinia mCherry: inactive; VACV Venus inh: inactive; FMDV inh: inactive; HCMV inh: inactive

What do the screens show for `CCCCCCC(O)(c1ccccc1)C(CN1CCOCC1)c1ccccc1` (stereo unspecified)?
FMDV inh: inconclusive; HCMV inh: -76
